Measured values taken from PubChem BioAssay (NCI).
About 83,000 compounds went through this panel and 20% of them were active in at least one assay; those are over-represented in the sample as a whole.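 For each line, cells grew in 96-well plates with the test compound present at a single concentration for 48 hours.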 Active and inactive are the calls of the source. How the source made its calls: active means growth percent below 10; inactive means the rest.

system: MALME-3M melanoma; assay: NCI-60 one-dose screen, 48 h (100 = growth as untreated, 0 = no growth, -100 = all killed); settings: 10 µM unless noted

Row | SMILES | growth
1 | Cc1ccc(Nc2ccc(O)c3c2C(=O)c2c(O)ccc(Nc4ccc(C)cc4)c2C3=O)cc1 | 102% (inactive)
2 | CCOc1ccc2c(c1)/C(=C\C=C\C1CC(C)C3CC(OCC)CCC3N1CC)CC(C)N2CC (configuration not stated) | -30.1% (active)
3 | COc1ccc(C(Cn2ccnc2)Sc2ccc(Cl)c(Cl)c2)cc1 (configuration not stated) | 96.1% (inactive)
4 | Oc1ccc(Cl)cc1C(c1cc(Cl)ccc1O)C(Cl)(Cl)Cl | 11.9% (inactive)
5 | CCc1cccc(CC)c1N1C(=O)C=CC1=O | 121% (inactive)
6 | CCCC[n+]1c(/C=C\c2c(OC)cc(OC)cc2OC)ccc2ccccc21 | 13% (inactive)
7 | Cc1nn(CCO)c(C)c1N=[N+]([O-])c1c(C)nn(CCO)c1C | -59.9% (active)
8 | O=C1C(=O)c2cccnc2-c2ncccc21 | -12.6% (active)
9 | COC(=O)c1ccc(=O)c2nc3/c(=C/O)c(O)cc(=O)c3[nH]c12 | 1.52% (active)
10 | COc1cc(OC)c(/C=C/c2c3ccccc3cc[n+]2C)c(OC)c1 | 33.3% (inactive)
11 | CC(C)(C)CC(C)(C)c1ccc(OCCOCCSC(=N)N)cc1 | -60.8% (active)
12 | CC(=O)C1Cc2ccccc2C1=O (configuration not stated) | 94.3% (inactive)
13 | O=C1C=C(Cl)C(=O)c2ccccc21 | 85.1% (inactive)
14 | CCCOC(=O)c1nc(N(CC2CCCCC2)C(=O)NC)sc1/N=C/c1ccccc1 | 12.4% (inactive)
15 | Cc1nc([N+](=O)[O-])c(Sc2nncc(-c3ccccc3)n2)n1C | -7.36% (active)
16 | Cc1nnc(N/N=C/c2ccc([N+](=O)[O-])o2)[nH]c1=O | -30.8% (active)
17 | CC12CCC(O)CC1=CCC1C2CCC2(C)C3=NN=CC3CC12 (configuration not stated) | 98% (inactive)
18 | Nc1ccc(-c2ccc(N)c(S(=O)(=O)O)c2)cc1S(=O)(=O)O | 107% (inactive)
19 | COC(=O)c1cc([N+](=O)[O-])cc([N+](=O)[O-])c1Cl | 49.5% (inactive)

Row | SMILES | growth
20 | CCCCCCCCCCCCN1C(C)=CS/C1=C\C=C\c1scc(C)[n+]1CCCCCCCCCCCC | 29.9% (inactive)
21 | O=C1CSC(=S)N1Cc1cccnc1 | 102% (inactive)
22 | CCC[CH2][Sn]1([CH2]CCC)[O]C2C(CO)OC(n3ccc(N)nc3=O)C2[O]1 (configuration not stated) | -71.7% (active)
23 | CCCCCCCCCCCC[N+]1(CCCCCCCCCCCC)CCCC(C)C1 (configuration not stated) | -75.1% (active)
24 | CN(C)c1ccc(/C=C/c2ccnc3ccccc23)cc1 | 60.2% (inactive)
25 | CCCCCCCCCCCCNCCCc1ccccc1 | 82.5% (inactive)
26 | CC(=O)Nc1ccc(C(=O)CCl)cc1 | -53.9% (active)
27 | O=C1C=CC(O)=CC1=P(c1ccccc1)(c1ccccc1)c1ccccc1 | 59.5% (inactive)
28 | Oc1ccccc1N=Cc1ccccc1 | 95.6% (inactive)
29 | CCCCOS(=O)(=O)c1ccccc1 | 94.5% (inactive)
30 | O=[N+]([O-])c1cc(-c2ccccc2)c(O)c([N+](=O)[O-])c1 | 120% (inactive)
31 | CCCCCCC1N=C(N)N=C(N)N1c1cccc(Cl)c1 (configuration not stated) | 40.9% (inactive)
32 | O=[n+]1c2ccccc2n([O-])c2cc(Cl)ccc21 | 85.1% (inactive)
33 | N#CC1c2ccccc2C=CN1C(=O)CCCl (configuration not stated) | 5.05% (active)
34 | CN(Cc1ccccc1)c1ccc(SC#N)cc1 | 82.4% (inactive)
35 | O=[N+]([O-])C=C(c1ccccc1)c1ccccc1 | 80.2% (inactive)
36 | CC1CC(C)(C)OB(OC(C)CC(C)(C)OB2OC(C)CC(C)(C)O2)O1 (configuration not stated) | 111% (inactive)
37 | CCCCCCCCCCCC[n+]1ccccc1 (tested in a mixture with another compound) | -38.3% (active)

system: MDA-MB-231 breast; assay: as above; settings: 10 µM unless noted

Row | SMILES | growth
38 | Cc1ccc(Nc2ccc(O)c3c2C(=O)c2c(O)ccc(Nc4ccc(C)cc4)c2C3=O)cc1 | 110% (inactive)
39 | CCOc1ccc2c(c1)/C(=C\C=C\C1CC(C)C3CC(OCC)CCC3N1CC)CC(C)N2CC (configuration not stated) | 13.6% (inactive)
40 | COc1ccc(C(Cn2ccnc2)Sc2ccc(Cl)c(Cl)c2)cc1 (configuration not stated) | 79.1% (inactive)
41 | Oc1ccc(Cl)cc1C(c1cc(Cl)ccc1O)C(Cl)(Cl)Cl | -63.6% (active)
42 | CCc1cccc(CC)c1N1C(=O)C=CC1=O | 132% (inactive)
43 | CCCC[n+]1c(/C=C\c2c(OC)cc(OC)cc2OC)ccc2ccccc21 | -15.1% (active)
44 | Cc1nn(CCO)c(C)c1N=[N+]([O-])c1c(C)nn(CCO)c1C | 98.6% (inactive)
45 | O=C1C(=O)c2cccnc2-c2ncccc21 | -39.3% (active)
46 | COC(=O)c1ccc(=O)c2nc3/c(=C/O)c(O)cc(=O)c3[nH]c12 | 45.3% (inactive)
47 | COc1cc(OC)c(/C=C/c2c3ccccc3cc[n+]2C)c(OC)c1 | 42.4% (inactive)
48 | CC(=O)C1Cc2ccccc2C1=O (configuration not stated) | 98.8% (inactive)
49 | O=C1C=C(Cl)C(=O)c2ccccc21 | 69.1% (inactive)
50 | Cc1nc([N+](=O)[O-])c(Sc2nncc(-c3ccccc3)n2)n1C | 92.6% (inactive)
51 | Cc1nnc(N/N=C/c2ccc([N+](=O)[O-])o2)[nH]c1=O | 28.7% (inactive)
52 | CC12CCC(O)CC1=CCC1C2CCC2(C)C3=NN=CC3CC12 (configuration not stated) | 103% (inactive)
53 | Nc1ccc(-c2ccc(N)c(S(=O)(=O)O)c2)cc1S(=O)(=O)O | 110% (inactive)
54 | COC(=O)c1cc([N+](=O)[O-])cc([N+](=O)[O-])c1Cl | 105% (inactive)
55 | CCCCCCCCCCCCN1C(C)=CS/C1=C\C=C\c1scc(C)[n+]1CCCCCCCCCCCC | 20.2% (inactive)
56 | O=C1CSC(=S)N1Cc1cccnc1 | 106% (inactive)
57 | CCC[CH2][Sn]1([CH2]CCC)[O]C2C(CO)OC(n3ccc(N)nc3=O)C2[O]1 (configuration not stated) | -68.8% (active)
58 | CCCCCCCCCCCC[N+]1(CCCCCCCCCCCC)CCCC(C)C1 (configuration not stated) | -82.6% (active)
59 | CN(C)c1ccc(/C=C/c2ccnc3ccccc23)cc1 | 57.4% (inactive)
60 | CCCCCCCCCCCCNCCCc1ccccc1 | 61.3% (inactive)
61 | O=C1C=CC(O)=CC1=P(c1ccccc1)(c1ccccc1)c1ccccc1 | 81.3% (inactive)
62 | CCCCOS(=O)(=O)c1ccccc1 | 106% (inactive)
63 | O=[N+]([O-])c1cc(-c2ccccc2)c(O)c([N+](=O)[O-])c1 | 71.3% (inactive)
64 | CCCCCCC1N=C(N)N=C(N)N1c1cccc(Cl)c1 (configuration not stated) | 68% (inactive)
65 | O=[n+]1c2ccccc2n([O-])c2cc(Cl)ccc21 | 87.6% (inactive)
66 | N#CC1c2ccccc2C=CN1C(=O)CCCl (configuration not stated) | 103% (inactive)
67 | CCCCCCCCCCCC[n+]1ccccc1 (tested in a mixture with another compound) | -30.4% (active)
